High-throughput results (PubChem BioAssay)
Most compounds without a hit are left out; they make up all but 3.5% or so of the library.
GPR151 ag – activates the human receptor GPR151 | Q8TDV0 | PathHunter beta-arrestin GPR151 cells, luminescence | activation, % at 11.2 µM | 650,000 tested, 1% active; in the data active = activation above about 4.9%;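 note: 0% = median of compound wells and 100% = cells with positive control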
MITF primary – human MITF inhibition, primary screen. O75030. AlphaScreen MITF homodimerization, bead proximity signal. inhibition, % at 2.6 µM. 650,000 tested, 0.91% active. AID 1259374; in the data active = inhibition above about 50%;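 note: 0% = vehicle wells with protein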
Target sequence (O75030 whole entry, looked up): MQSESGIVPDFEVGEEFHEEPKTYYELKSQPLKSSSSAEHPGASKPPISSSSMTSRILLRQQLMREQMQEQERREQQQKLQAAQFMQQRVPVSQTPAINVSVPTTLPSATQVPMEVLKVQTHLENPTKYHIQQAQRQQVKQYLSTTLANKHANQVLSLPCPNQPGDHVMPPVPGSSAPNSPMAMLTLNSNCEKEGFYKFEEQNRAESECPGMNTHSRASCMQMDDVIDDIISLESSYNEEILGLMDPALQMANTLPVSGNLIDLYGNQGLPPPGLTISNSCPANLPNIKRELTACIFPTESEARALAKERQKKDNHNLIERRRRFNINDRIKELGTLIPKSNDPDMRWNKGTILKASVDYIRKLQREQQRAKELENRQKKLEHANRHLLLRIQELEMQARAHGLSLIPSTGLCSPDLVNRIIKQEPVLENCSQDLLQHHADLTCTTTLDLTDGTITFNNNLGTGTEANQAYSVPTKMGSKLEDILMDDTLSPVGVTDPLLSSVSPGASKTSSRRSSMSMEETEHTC
TEAD-YAP block – TEAD-YAP interaction inhibition; HEK-TIYL cells, TEAD-Gal4/YAP UAS-luciferase luminescence; inhibition, % at 9.12 µM; 640,000 tested, 1.4% active; AID 1259422; in the data active = inhibition above about 32%;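 note: 0% = median of test compound wells and 100% = reference inhibitor wells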
FBW7 act – human FBW7 E3 ligase activation, primary screen; 650,000 tested, 0.13% active; normalized activity (activation), % at 26.1 µM; AID 1259310; AlphaScreen FBW7–phospho-cyclin E peptide binding, activator screen; in the data active = normalized activity above about 1.9%;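 note: purified mutant Fbw7 with reduced substrate affinity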
The depositor's hits bear a star.

SMILES	GPR151 ag	MITF primary	TEAD-YAP block	FBW7 act
Cc1ccc(-n2nc(C)c(NC(=O)CCl)c2C)cc1C	2.3	-6.8	44.7*	0.2
N#Cc1cc(Nc2ccccc2Cl)c([N+](=O)[O-])cc1C#N	-1.2	4.2	74.2*	0.0
COC(=O)c1c(N)sc2c1CCC(C)C2 (configuration not stated)	2.4	4.4	6.2	-0.1
COc1ccc(OCC(=O)N2c3ccccc3Sc3ccc(Cl)cc32)cc1	1.1	-0.2	-5.7	-0.1
CCN(CC)S(=O)(=O)c1ccc(-c2csc(=Nc3ccc(F)cc3)n2CCCO)cc1	0.8	23.9	39.3*	-0.3
Cc1ccc(OCC(O)CN(CCO)CCO)cc1 (configuration not stated)	0.6	-18.9	-2.4	0.0
Cc1cccc2c(=O)nc3n(c12)CC(O)=C3c1nc2ccccc2[nH]1	0.1	2.2	-4.7	-0.1
COC(=O)c1ccccc1NC(=O)CSc1nnc(NC(=O)C2CCC2)s1	-1.7	-10.3	-5.2	0.1
Cn1c(CS(=O)(=O)c2ccccc2)c(C#N)c2ccccc21	0.9	-11.3	34.4*	0.0
C=CCn1c(SCC(=O)Nc2nccs2)nnc1-c1ccccc1O	0.0	-5.5	60.8*	-0.2
O=C1c2ccccc2C(=O)N1Cc1cc(Cl)c2cccnc2c1O	0.7	8.8	9.1	-0.1
O=C(Nc1nncs1)c1ccc(Br)cc1	-0.1	1.3	-8.9	-0.1
CN(C)CCCN(C(=O)/C=C\c1ccc([N+](=O)[O-])cc1)c1nc2c(F)cccc2s1	-0.6	-20.3	76.3*	-0.1
N#CC1=C(N)Oc2ccc3ccccc3c2C1c1cccc(F)c1 (configuration not stated)	-1.7	0.8	55.7*	0.0
COCc1ccc(-c2ccc(OC3CCN(c4nccc(OC)n4)CC3)cc2)cc1	2.2	3.2	-5.6	0.0
COC(=O)c1cccc2c1N[C@@H](c1ccc(C(=O)O)cc1)[C@H]1CC=C[C@@H]21	-1.5	58.8*	10.6	-0.3
CCNC(=O)N1CCN(Cc2ccccc2)CC1C(=O)NCc1ccccc1 (configuration not stated)	4.3	-6.2	-8.1	0.1
CN(Cc1ccccc1)S(=O)(=O)c1cc(Br)cnc1N	-0.2	4.3	-2.2	0.2
O=C(O)c1cccc2c1NC(c1ccc([N+](=O)[O-])cc1)C1CC=CC21 (configuration not stated)	0.5	65.0*	-4.3	-0.2
COc1cc(Nc2ncc(C)c(NCc3cccnc3)n2)cc(OC)c1OC	1.9	20.4	-12.5	0.2
Cc1ccc(S(=O)(=O)Cn2nnnc2CN2CCN(c3cccc(C)c3C)CC2)cc1	0.7	-7.4	5.5	-0.1
O=C(c1cc(Cc2ccccc2)no1)N1CCSCC1	0.2	-8.1	-0.6	-0.1
O=S(=O)(O)CCc1cc[n+](CC(O)CO)cc1 (configuration not stated)	-1.1	7.9	6.1	2.8*
CCOC(=O)c1c(NC(=O)c2ccc(Cl)s2)sc2c1CCN(C(C)C)C2	0.3	8.7	-8.1	2.2*
Cc1cc(NS(=O)(=O)c2ccc(NC(=O)CCCOc3ccc(Cl)cc3)cc2)no1	2.0	1.4	3.8	2.9*
SMILES	GPR151 ag	MITF primary	TEAD-YAP block	FBW7 act
CN(Cc1ccccc1)C(=O)Cn1cnc2scc(-c3ccccc3)c2c1=O	2.8	5.6	32.1*	0.3
CCOC(=O)c1ccc(N=CC2=C(O)c3ccccc3C2=O)cc1	-0.5	2.3	48.4*	-0.1
CC(C)c1ccc(/C=C/c2cc(=O)n3ccsc3n2)cc1	-1.1	-5.5	5.1	0.1
Cc1cnc(Nc2cnccn2)nc1NCc1cccc(C(F)(F)F)c1	1.8	7.5	46.4*	-0.1
O=C(CNc1n[nH]c(=O)[nH]c1=O)N/N=C/C=C\c1ccccc1	-0.3	5.8	-6.4	0.0
COCCN(CCCN1CCc2ccccc21)C(=O)C(C)(C)C	0.6	7.8	3.3	-0.2
CCCc1cc(-c2oncc2-c2ccc3c(c2)OCCO3)c(O)cc1OC	0.2	-3.7	50.6*	-0.1
COc1ccc(/C=C2\SC(=Nc3cc(C)cc(C)c3)NC2=O)c(OC)c1	0.0	0.2	57.2*	-0.5
Cc1c(Cl)cccc1NC(=O)N1CCN(c2ccc(Nc3ccncc3)nn2)CC1	3.0	2.9	-3.3	-0.3
O=C(O)c1ccc(Oc2ccc3c(c2)C(=O)N(c2ccc(Oc4ccccc4)cc2)C3=O)cc1	0.0	10.2	-3.3	0.5
Cc1c(C(=O)NCc2cccnc2)oc2ccc3c(c12)C(=O)CC1(CCCC1)O3	-0.3	5.0	39.9*	0.3
COc1ccc(S(=O)(=O)N(CCc2ccccc2)CC(=O)N2CCOCC2)cc1C	-0.9	13.7	11.0	0.0
COc1cc(OC)c([N+](=O)[O-])cc1/C=N/NC(=O)CNC(=O)c1ccc(OC)c(OC)c1	0.9	0.8	-0.2	0.2
O=C1Nc2ccccc2SC1Nc1ccc(F)c(F)c1F (configuration not stated)	1.7	-7.3	9.7	0.0
CCc1ccc(N2C(=O)NC(=O)/C(=C/c3cc(OC)c(O)c(OC)c3)C2=O)cc1	0.7	-12.1	-1.0	-0.1
CCOC(=O)c1nn(-c2ccc3c(c2)OCCO3)cc1O	-3.9	-8.9	43.2*	-0.1
CCCNc1nc(Nc2ccc(N3CCOCC3)cc2)nc2c1ncn2C(C)C	0.9	4.2	-7.0	-0.2
O=C(CCc1nc2cccnc2n1-c1ccccc1)NCc1cccs1	-0.9	4.4	8.2	0.9
CCN1/C(=C/C(=C/c2sc3ccc(Cl)cc3[n+]2CC)C2CC2)Sc2ccc(Cl)cc21	-1.7	36.6	30.3	-0.2
CCc1ccccc1NC(=S)NC(=O)c1ccccc1	-1.8	-14.6	-5.5	-0.2
CSc1ccccc1Nc1ncnc2c1cnn2-c1cccc(C)c1	-0.1	-10.9	60.5*	-0.2
COc1cc(C(=O)N2CCN(Cc3ccccc3F)CC2)cc(OC)c1OC	0.1	17.5	12.8	0.1
CC[C@]1(O)CC2CN(CCc3c([nH]c4ccccc34)[C@@](C(=O)OC)(c3cc4c(cc3OC)N(C)[C@H]3[C@@](O)(C(N)=O)[C@H](O)[C@]5(CC)C=CCN6CC[C@]43[C@@H]65)C2)C1 (some centres not stated)	-2.9	-11.9	47.0*	-0.1
Cc1cncc(NC(=O)c2cc(N3CCOCC3)cc(-n3cc(NC(=O)Cc4ccccc4)cn3)c2)c1	-0.4	17.3	39.9*	0.1
O=C(CCN1N=C(c2ccccc2)CCC1=O)NCc1ccc(Cl)cc1	-0.3	-2.9	-6.6	-0.2
SMILES	GPR151 ag	MITF primary	TEAD-YAP block	FBW7 act
Cc1ccc2nc(-c3ccc(SCC(N)=O)nc3)[nH]c2c1	1.4	-5.3	53.1*	-0.1
COC(CN1C(=O)C(=O)/C(=C(\O)c2ccccc2)C1c1ccccc1)OC (configuration not stated)	0.8	-1.4	7.1	-0.1
CC(=O)NC(c1ccc2cccnc2c1O)c1cccc2ccccc12 (configuration not stated)	-0.1	46.2	82.4*	-1.7
O=C(Nc1cccc(-c2nc3ccccc3s2)c1)c1cc([N+](=O)[O-])ccc1Cl	-0.9	12.7	35.7*	0.0
CN(C)S(=O)(=O)Nc1ccc(N2CCC(NCCc3ccncc3)CC2)cc1	0.1	6.9	1.6	0.0
O=S1(=O)Nc2c(ccc3cccnc23)-c2ccccc21	3.9	88.2*	60.5*	-0.3
COC(=O)C(C)Sc1nnc(CSc2nc(C)cc(C)n2)n1-c1ccccc1 (configuration not stated)	1.9	3.1	8.1	0.0
CCNc1nc(NCC)nc(-n2nc(C)cc2C)n1	2.7	-2.2	53.0*	0.0
Cc1cccc(-n2ncc3c(Nc4cccc(C)c4C)ncnc32)c1	0.0	-5.2	42.2*	-0.1
